Measured values taken from PubChem BioAssay (Tox21).
Several values for one entry are separate records, joined by “and”; a condition that tells them apart may be missing. Identical values can stand only once. Records with an inconclusive call do not appear. The source holds several records for some structures; these can differ, active in one and inactive in another. Activity calls are given as the source filed them. Unless noted, the call rests on the fitted dose curve; in most records, active means well fitted curve in the direction sought with a large enough effect in the repeat runs; inconclusive means weak or mixed curves; inactive means no such curve, though single readings can be large; an effect the other way counts as inactive or inconclusive.

Key:
[1] = qHTS assay to identify small molecule antagonists of the glucocorticoid receptor (GR) signaling pathway - cell viability counter screen (AID 720693); further: nearly all actives have a fitted effect of over 55% in size
[2] = qHTS assay for identifying genotoxic compounds that show differential cytotoxicity against isogenic chicken DT40 cell lines with known DNA damage response pathways - wild type cell line (AID 743012); further: nearly all actives have a fitted effect of over 60% in size; further: potency means the concentration at half of the fitted maximal effect
In short: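 Quantitative HTS on parental DT40 cells: 40 h compound treatment at 37 C/5% CO2, with viability then determined by CellTiter-Glo luminescence. Values serve as the DNA repair-proficient reference for differential cytotoxicity.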

[3] = qHTS assay for identifying genotoxic compounds that show differential cytotoxicity against isogenic chicken DT40 cell lines with known DNA damage response pathways - Rev3 mutant cell line (AID 743014); further: nearly all actives have a fitted effect of over 55% in size; further: potency means the concentration at half of the fitted maximal effect
[4] = qHTS assay to identify small molecule antagonists of the androgen receptor (AR) signaling pathway - cell viability counter screen (AID 743033; further: nearly all actives have a fitted effect of over 45% in size; further: potency means the concentration at half of the fitted maximal effect)
[5] = qHTS assay to identify small molecule antagonists of the androgen receptor (AR) signaling pathway using the MDA cell line - cell viability counter screen (AID 743041; further: nearly all actives have a fitted effect of over 45% in size; further: potency means the concentration at half of the fitted maximal effect)
In short: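 Same-well cytotoxicity was assessed by CellTiter-Fluor in MDA-kb2 AR-luc cells after 16 h of compound treatment under R1881 agonism.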

[6] = system: thyroid hormone receptor (rat, GH3 cells); experiment: qHTS assay to identify small molecule agonists of the thyroid receptor (TR) signaling pathway (AID 743066; calls by dose curve)
[7] = target: Estrogen receptor (Homo sapiens) (UniProt P03372); experiment: qHTS assay to identify small molecule antagonists of the estrogen receptor alpha (ER-alpha) signaling pathway (AID 743069; active means well fitted curve in the direction sought with a large enough effect in the signal ratio in the repeat runs, not every such curve was filed as active; the % refers to the signal ratio)
In short: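 Reporter cells (ER-alpha-bla, HEK293 background) are conditioned overnight in stripped-serum medium (2% charcoal-stripped FBS). Compound and 17beta-estradiol exposure runs 18 hr at 37C, 5% CO2.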

[8] = qHTS assay to identify small molecule antagonists of the estrogen receptor alpha (ER-alpha) signaling pathway - cell viability counter screen (AID 743074; calls by dose curve;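 further: HEK293 cells carrying ER-alpha-UAS-bla reporter stimulated with 17beta-estradiol; nearly all actives have a fitted effect of over 45% in size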; further: potency means the concentration at half of the fitted maximal effect)
[9] = target: Estrogen receptor (Homo sapiens) (UniProt P03372); experiment: qHTS assay to identify small molecule agonists of the estrogen receptor alpha (ER-alpha) signaling pathway (AID 743075; calls by dose curve; further: potency means the concentration at half of the fitted maximal effect)
[10] = target: Estrogen receptor (Homo sapiens) (UniProt P03372); experiment: qHTS assay to identify small molecule agonists of the estrogen receptor alpha (ER-alpha) signaling pathway using the BG1 cell line (AID 743079); further: nearly all actives have a fitted effect of over 20% in size; further: potency means the concentration at half of the fitted maximal effect
[11] = qHTS assay to identify small molecule antagonists of the estrogen receptor alpha (ER-alpha) signaling pathway using the BG1 cell line (AID 743080; calls by dose curve;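 further: BG1 cells stimulated with 17beta-estradiol alongside compound; nearly all actives have a fitted effect of over 25% in size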)
In short: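 Quantitative HTS on the Tox21 10K library: BG1 cells with endogenous ER-alpha and ERE-luciferase reporter, 17beta-estradiol stimulation, 21.5 h compound exposure, luminescence endpoint with parallel fluorescence cytotoxicity counter-read.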

[12] = qHTS assay to identify small molecule antagonists of the estrogen receptor alpha (ER-alpha) signaling pathway using the BG1 cell line - cell viability counter screen (AID 743081);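 further: compound given together with 17beta-estradiol as the ER stimulus; nearly all actives have a fitted effect of over 45% in size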; further: potency means the concentration at half of the fitted maximal effect
Aromatase (Homo sapiens) = Aromatase (Homo sapiens) (UniProt P11511); experiment: qHTS assay to identify aromatase inhibitors (AID 743083); further: nearly all actives have a fitted effect of over 55% in size; further: potency means the concentration at half of the fitted maximal effect
[13] = target: Androgen receptor (Homo sapiens) (UniProt P10275); experiment: qHTS assay to identify small molecule agonists of the androgen receptor (AR) signaling pathway using the MDA cell line (AID 743040; further: nearly all actives have a fitted effect of over 20% in size); conditions: MDA-kb2 AR-luc cells, MMTV luciferase, 16 h; activity change: at 70.3 µM (top of the series), stronger effect = higher value
In short: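 Human breast carcinoma MDA-kb2 reporter cells (MMTV-luc, AR/GR elements) were treated for 16 h at 37C in 0% CO2 following a 5 h settling period. Signal was quantified by ONE-Glo luminescence.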

[14] = target: Androgen receptor (Homo sapiens) (UniProt P10275); experiment: qHTS assay to identify small molecule antagonists of the androgen receptor (AR) signaling pathway using the MDA cell line (AID 743042; further: nearly all actives have a fitted effect of over 55% in size; further: potency means the concentration at half of the fitted maximal effect)
In short: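 MDA-kb2 breast carcinoma cells carrying MMTV-luciferase (AR/GR responsive) were co-treated with compounds and the agonist R1881 for 16 h at 37C. Inhibition read as ONE-Glo luminescence; CellTiter-Fluor fluorescence measured in parallel for cytotoxicity.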

[15] = qHTS assay to identify small molecule antagonists of the thyroid receptor (TR) signaling pathway - cell viability counter screen (AID 743064); further: nearly all actives have a fitted effect of over 50% in size; further: potency means the concentration at half of the fitted maximal effect
In short: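 GH3.TRE-Luc rat pituitary cells carrying a TRE-luciferase reporter were treated with compound plus 1 nM T3 (final) for 23.5 h at 37 °C. Viability was then read in the same wells by CellTiter-Fluor fluorescence after a further 30 min.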

[16] = qHTS assay for identifying genotoxic compounds that show differential cytotoxicity against isogenic chicken DT40 cell lines with known DNA damage response pathways - Rad54/Ku70 mutant cell line (AID 743015); further: nearly all actives have a fitted effect of over 60% in size; further: potency means the concentration at half of the fitted maximal effect
[17] = target: Androgen receptor (Homo sapiens) (UniProt P10275); experiment: qHTS assay to identify small molecule antagonists of the androgen receptor (AR) signaling pathway (AID 743035; active means well fitted inhibition curve with a large enough effect in the signal ratio in the repeat runs, not every such curve was filed as active; the % refers to the signal ratio; further: potency means the concentration at half of the fitted maximal effect)
In short: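 Cell line: GeneBLAzer AR-UAS-bla GripTite (HEK293). Stimulus: R1881 added after compound. Exposure: 16 h, 37C, 5% CO2. Readout: LiveBLAzer B/G FRET fluorescence after 2 h at room temperature.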

[18] = target: Androgen receptor (Homo sapiens) (UniProt P10275); experiment: qHTS assay to identify small molecule agonists of the androgen receptor (AR) signaling pathway (AID 743036; active means well fitted activation curve with a large enough effect in the signal ratio in the repeat runs, with a control signal flat, not every such curve was filed as active; the % refers to the signal ratio)
In short: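 HEK293 cells stably carrying a UAS-driven beta-lactamase reporter (GeneBLAzer AR-UAS-bla-GripTite) were plated at 2,000 cells/well, rested 4 h at 37C, then exposed to compounds in DMSO for 16 h. LiveBLAzer B/G FRET substrate was added for 2 h at room temperature; fluorescence read.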

[19] = qHTS assay to identify small molecule antagonists of the thyroid receptor (TR) signaling pathway (AID 743065); further: nearly all actives have a fitted effect of over 55% in size; further: potency means the concentration at half of the fitted maximal effect
In short: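 GH3.TRE-Luc rat pituitary cells (two TREs driving luciferase) were dosed with compound, then stimulated with 1 nM T3 (final) for 23.5 h at 37 C. ONE-Glo luminescence was the read-out, with CellTiter-Fluor fluorescence as the cytotoxicity counter-screen.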

Measured: Potency

Androgen receptor (Homo sapiens), sequence (P10275 whole entry, looked up): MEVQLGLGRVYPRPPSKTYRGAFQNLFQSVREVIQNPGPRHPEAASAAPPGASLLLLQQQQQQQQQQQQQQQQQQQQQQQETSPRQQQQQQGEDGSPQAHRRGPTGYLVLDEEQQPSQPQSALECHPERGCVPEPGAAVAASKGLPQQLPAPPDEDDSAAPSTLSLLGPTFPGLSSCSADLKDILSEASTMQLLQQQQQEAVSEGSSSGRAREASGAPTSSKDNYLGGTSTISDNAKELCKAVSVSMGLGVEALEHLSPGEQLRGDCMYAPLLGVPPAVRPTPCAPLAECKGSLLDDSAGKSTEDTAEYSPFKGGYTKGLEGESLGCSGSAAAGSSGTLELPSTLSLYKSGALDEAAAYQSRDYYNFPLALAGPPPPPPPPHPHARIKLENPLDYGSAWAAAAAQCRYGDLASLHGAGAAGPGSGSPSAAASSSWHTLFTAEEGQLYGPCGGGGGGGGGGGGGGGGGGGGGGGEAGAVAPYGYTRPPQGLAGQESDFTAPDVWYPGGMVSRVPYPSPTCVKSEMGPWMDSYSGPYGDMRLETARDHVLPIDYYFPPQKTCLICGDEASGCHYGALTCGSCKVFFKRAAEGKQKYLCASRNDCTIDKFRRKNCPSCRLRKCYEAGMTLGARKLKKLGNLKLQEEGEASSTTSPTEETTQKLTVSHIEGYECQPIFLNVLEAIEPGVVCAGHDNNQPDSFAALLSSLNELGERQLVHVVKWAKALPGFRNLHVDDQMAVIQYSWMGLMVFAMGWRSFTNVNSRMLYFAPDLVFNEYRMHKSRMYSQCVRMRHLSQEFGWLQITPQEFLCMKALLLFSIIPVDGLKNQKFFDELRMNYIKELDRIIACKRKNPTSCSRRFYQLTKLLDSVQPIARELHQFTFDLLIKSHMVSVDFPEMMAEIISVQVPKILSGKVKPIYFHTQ
Estrogen receptor (Homo sapiens), sequence (P03372 whole entry, looked up): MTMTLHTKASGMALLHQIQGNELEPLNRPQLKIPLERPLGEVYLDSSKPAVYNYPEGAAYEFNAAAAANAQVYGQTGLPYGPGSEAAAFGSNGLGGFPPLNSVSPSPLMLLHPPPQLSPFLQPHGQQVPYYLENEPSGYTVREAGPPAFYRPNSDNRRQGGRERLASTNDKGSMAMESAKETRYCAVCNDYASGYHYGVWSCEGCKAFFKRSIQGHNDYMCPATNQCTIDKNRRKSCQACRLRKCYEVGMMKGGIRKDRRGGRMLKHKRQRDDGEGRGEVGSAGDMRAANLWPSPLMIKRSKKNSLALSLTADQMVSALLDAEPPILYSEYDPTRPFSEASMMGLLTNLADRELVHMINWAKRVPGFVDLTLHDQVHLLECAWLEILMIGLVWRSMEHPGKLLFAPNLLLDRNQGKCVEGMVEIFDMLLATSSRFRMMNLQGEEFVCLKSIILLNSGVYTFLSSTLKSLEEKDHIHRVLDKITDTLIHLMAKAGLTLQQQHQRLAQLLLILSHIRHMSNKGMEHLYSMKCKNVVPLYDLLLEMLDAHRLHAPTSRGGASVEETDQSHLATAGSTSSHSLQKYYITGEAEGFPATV
Aromatase (Homo sapiens), sequence (P11511 whole entry, looked up): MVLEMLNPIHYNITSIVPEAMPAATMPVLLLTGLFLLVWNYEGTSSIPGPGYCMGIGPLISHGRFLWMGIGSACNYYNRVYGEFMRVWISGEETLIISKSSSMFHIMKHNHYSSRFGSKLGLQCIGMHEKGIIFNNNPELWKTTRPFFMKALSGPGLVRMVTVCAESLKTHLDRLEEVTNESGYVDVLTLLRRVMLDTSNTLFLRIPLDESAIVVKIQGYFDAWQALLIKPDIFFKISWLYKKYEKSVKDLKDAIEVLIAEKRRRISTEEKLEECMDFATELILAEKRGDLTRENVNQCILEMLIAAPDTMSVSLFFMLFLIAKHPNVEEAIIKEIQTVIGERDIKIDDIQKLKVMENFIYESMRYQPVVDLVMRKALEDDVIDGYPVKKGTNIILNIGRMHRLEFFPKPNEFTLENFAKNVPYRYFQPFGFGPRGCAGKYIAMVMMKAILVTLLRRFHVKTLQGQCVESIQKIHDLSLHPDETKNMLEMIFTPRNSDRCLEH

Brc1ccc(Oc2cc(Br)c(Br)cc2Br)c(Br)c1
inactive and 61.6 µM (active): [10]
not listed: [13] | [14] | [15] | [16] | [17] | [18] | [19]
inactive: all other assays above

O=[N+]([O-])c1ccc(O)c([N+](=O)[O-])c1
inactive: [1] | [2] | [3] | [4] | [13] | [6] | [7] | [9] | Aromatase (Homo sapiens)
active: [5] 30.8 µM and 61.1 µM | [14] 61.1 µM | [15] 61.1 µM | [12] 30.8 µM and 30.6 µM

N[C@@H](Cc1ccc(N(CCCl)CCCl)cc1)C(=O)O
inactive: [1] | [4] | [5] | [12]
active: [2] 944 nM and 8.28 µM | [3] 75 nM and 117 nM

CC(C)(OOC(C)(C)c1ccccc1)c1ccccc1
active: [16] 30.6 µM | [15] 42.7 µM | [19] 53.7 µM and 43.3 µM
inactive and 54.5 µM (active): [2]
not listed: [3] | [7] | [9] | [10] | [11]
inactive: all other assays above

O=[N+]([O-])c1c(Cl)c(Cl)c(Cl)c(Cl)c1Cl
active: [2] 61.1 µM
inactive and 61.1 µM (active): Aromatase (Homo sapiens)
inactive and 43.3 µM (active): [14]
not listed: [15] | [16] | [17] | [19]
inactive: all other assays above

C[C@]12CCC(=O)C(O)=C1CC[C@@H]1[C@@H]2CC[C@]2(C)C(=O)CC[C@@H]12
active: [2] 29.8 µM and 26.6 µM | [16] 29.8 µM and 26.6 µM | [9] 23.9 µM [activator] and 21.3 µM [activator] and 34.7 µM [activator] | [10] 11.9 µM and 5.96 µM and 5.45 µM | Aromatase (Homo sapiens) 75 nM and 53.1 nM and 27.3 nM
inactive: [1] | [4] | [5] | [19] | [6] | [8] | [11] | [12]

CNC(=O)Oc1cccc2c1OC(C)(C)O2
inactive: [1] | [2] | [3] | [4] | [5] | [8] | [9] | [10] | [11] | [12] | Aromatase (Homo sapiens)

Oc1cc(Cl)c(Cl)cc1Cl
inactive: [1] | [2] | [4] | [5] | [15] | [19] | [6] | [8] | [12] | Aromatase (Homo sapiens)
inactive and 68.6 µM (active): [3]

C=C(C)[C@H]1Cc2c(ccc3c2O[C@@H]2COc4cc(OC)c(OC)cc4[C@@H]2C3=O)O1
inactive: [1] | [18] | [13] | [6]
active: [2] 59.6 nM and 19.6 nM and 8.6 nM | [3] 119 nM and 11 nM and 8.6 nM | [4] 62.5 nM and 38.9 nM | [17] 756 nM and 279 nM | [5] 393 nM and 39.1 nM and 30.6 nM | [14] 188 nM and 24.7 nM and 9.7 nM | [19] 237 nM and 34.8 nM and 61.1 nM | [8] 67.4 nM and 44.2 nM | [12] 7.8 µM and 38.6 µM | Aromatase (Homo sapiens) 15 µM and 34.8 µM and 34.4 µM

CCCCCCCCOC(=O)c1ccccc1C(=O)OCCCCCCCC
not listed: [1]
inactive: all other assays above

COc1ccc(C=O)cc1
not listed: [13] | [14] | [15] | [16] | [17] | [18]
inactive: all other assays above

Cc1cc(C)cc(C)c1
inactive: [1] | [2] | [3] | [4] | [5] | [19] | [6] | [8] | [12]

Cc1cc(Cl)ccc1OCCCC(=O)O
not listed: [1] | [7] | [8] | [9] | [10] | [11] | [17] | [18]
inactive: all other assays above

CCCCN(CC)c1c([N+](=O)[O-])cc(C(F)(F)F)cc1[N+](=O)[O-]
inactive: [1] | [2] | [3] | [4] | [5] | [6] | [8] | [12] | Aromatase (Homo sapiens)

CCN(CC)C(=O)SCc1ccc(Cl)cc1
active: [2] 43.3 µM | [3] 21.7 µM
not listed: [13] | [14] | [16] | [17] | [18]
inactive: all other assays above

c1ccc(-c2cccc(-c3ccccc3)c2)cc1
inactive: [4] | [5] | [19] | [6] | [7] | [8] | [9] | [12] | Aromatase (Homo sapiens)
active: [10] 21.9 µM and 10.9 µM

CN(C)C(=O)Nc1ccc(Cl)cc1
inactive: [2] | [4] | [5] | [15] | [19] | [6] | [8] | [12] | Aromatase (Homo sapiens)

CC(C)(c1cc(Cl)c(O)c(Cl)c1)c1cc(Cl)c(O)c(Cl)c1
inactive and 61.1 µM (active): [15]
active: [19] 21.7 µM and 48.6 µM
inactive: [2] | [3] | [5] | [12] | Aromatase (Homo sapiens)

C1=Cc2cccc3cccc1c23
inactive: [2] | [4] | [5] | [19] | [6] | [8] | [12] | Aromatase (Homo sapiens)
active: [3] 60.1 µM

COc1ccc(C(CN(C)C)C2(O)CCCCC2)cc1 (configuration not stated)
inactive: [2] | [3] | [16] | [4] | [5] | [15] | [19] | [6] | [8] | [12] | Aromatase (Homo sapiens)

Cc1ccccc1[N+](=O)[O-]
not listed: [1] | [13] | [14] | [17] | [18]
inactive: all other assays above

N#CC(Br)Br
not listed: [1] | [13] | [14] | [16] | [17] | [18]
inactive: all other assays above

CC(C)NC(C)C
not listed: [1] | [13] | [14] | [17] | [18]
inactive: all other assays above

Nc1ccncc1
not listed: [1] | [15] | [16]
inactive: all other assays above

CCCCCCOC(=O)c1ccccc1C(=O)OCCCCCC
inactive and 30.6 µM (active): [2]
not listed: [1] | [13] | [14] | [16] | [17] | [18]
inactive: all other assays above

Oc1cc(Cl)ccc1Oc1ccc(Cl)cc1Cl
inactive and 11.2 µM (active): [8]
inactive and 24.8 µM (active): Aromatase (Homo sapiens)
inactive: [4] | [5] | [6] | [12]
active: [2] 7.02 µM | [3] 11.4 µM | [16] 26.6 µM and 10.3 µM | [15] 11.5 µM | [19] 8.84 µM
